From PubChem BioAssay (NCATS)
Inconclusive results are not listed. The source made the active and inactive calls. Calls follow the shape of the dose curve; as a rule, active = well fitted activation curve with a large enough effect; inconclusive = small, poorly fitted or top-dose-only effect; inactive = no such curve, though single readings can be large or run the other way.

Target: Cellular tumor antigen p53 (Homo sapiens) (UniProt P04637)
Assay: Primary qHTS for small molecule compounds that upregulate eGFP-tagged delta133p53alpha (in N-terminal) cells. (AID 2060322);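 also: series mostly up to about 56 µM; 0% = DMSO vehicle and 100% = reference activator; nearly all actives have a fitted effect of over 75% in size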
Details: NCI-H358 eGFP-delta133p53alpha fluorescence, 24 h; activation: hits give high values
Method in brief: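 NCI-H358 cells pre-induced 24 h with 10 ng/ml doxycycline to express N-terminal eGFP-delta133p53alpha, then dosed 24 h at 37C without doxycycline; fixed, Hoechst-stained, GFP intensity by laser scanning cytometry, normalized to DMSO (0%) and 57.5 uM 5-azacytidine (100%).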

Chain of Cellular tumor antigen p53 (Homo sapiens) (P04637 whole entry, looked up): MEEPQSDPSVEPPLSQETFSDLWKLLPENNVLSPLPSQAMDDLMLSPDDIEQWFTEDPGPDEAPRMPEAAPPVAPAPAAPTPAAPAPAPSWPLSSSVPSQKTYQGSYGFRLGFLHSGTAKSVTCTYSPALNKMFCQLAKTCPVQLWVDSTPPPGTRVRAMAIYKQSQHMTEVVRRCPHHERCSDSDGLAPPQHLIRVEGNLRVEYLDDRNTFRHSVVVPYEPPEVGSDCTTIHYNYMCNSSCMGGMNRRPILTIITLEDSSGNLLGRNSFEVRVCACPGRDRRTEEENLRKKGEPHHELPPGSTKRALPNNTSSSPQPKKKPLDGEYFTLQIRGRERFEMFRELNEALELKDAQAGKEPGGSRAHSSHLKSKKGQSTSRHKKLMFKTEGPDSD

Question: How did the activation turn out when `CCN(CC)CCN` was run?
Answer: -0.837% (inactive)

Question: Which activation does the source give for `CC(=O)NCCCCCC(=O)O` here?
Answer: 0.837% (inactive)

Question: How did the activation turn out when `CO/N=C(/C(=O)N[C@@H]1C(=O)N2C(C(=O)OCOC(=O)C(C)(C)C)=C(C)CS[C@H]12)c1csc(N)n1` was run?
Answer: -20.9% (inactive)

Question: With `COc1cc(OC)cc(-c2ccc3ncc4ccc(=O)n(-c5ccc(N6CCNCC6)c(C(F)(F)F)c5)c4c3c2)c1` as the compound, how does the activation read?
Answer: -7.04% (inactive)
